Most compounds without a hit are left out; they make up all but 7.8% or so of the library.
HCV inhibitor: blocks hepatitis C virus; AID 651820; 340,000 compounds, 3.4% hits; Huh7.5.1 HCVcc-Cre infection, luciferase reporter, 44 h; Potency, µM (highest dose often 41.8 µM), for inactives: top-dose activity change, negative = inhibition, usual class: inhibitors; active = well fitted inhibition curve with a large enough effect; inconclusive = small, poorly fitted or top-dose-only effect, or another doubt; inactive = no such curve, though single readings can be large or run the other way; note: potency is the fitted concentration of half-maximal effect
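After 44 h co-culture of compound, cells and HCVcc-Cre (~0.5 moi), substrate is added for 15 min at room temperature and luciferase measured over 15 sec. Cells were seeded at 1,000/well and pre-cultured 4 h.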
VACV mCherry inh: vaccinia inhibition (mCherry reporter). Vaccinia virus mCherry reporter infection, fluorescence. Potency, µM (titrated, usually from 36.5 µM), for inactives: at the top dose activity change, negative = inhibition, actives largely listed as inhibitors. 310,000 compounds, 0.63% hits. AID 720579; calls by dose curve; tested in A549 cells; note: potency is the fitted concentration of half-maximal effect; nearly all actives have a fitted effect of over 35% in size
Lassa entry inh: blocks Lassa virus binding to or entry into cells | Lassa virus pseudotype entry inhibition, cell reporter | 300,000 compounds, 1.2% hits | AID 540256 | Potency, µM (top dose mostly 37.9 µM), without a hit: at the highest dose activity change, negative = inhibition, usual class: inhibitors; calls by dose curve; tested in HEK293 cells; note: potency is the fitted concentration of half-maximal effect; nearly all actives have a fitted effect of over 50% in size
Marburg entry inh: blocks Marburg virus binding to or entry into cells | Marburg virus pseudotyped entry inhibition, cell reporter | 300,000 compounds, 1.8% hits | Potency, µM (highest dose often 37.8 µM), inactives show top-dose activity change, negative = inhibition, most hits filed as inhibitors; calls by dose curve; tested in HEK293 cells; note: potency is the fitted concentration of half-maximal effect
HCMV antiviral: inhibitors of human cytomegalovirus | activity change, negative = inhibition, % at 57.5 µM | 410,000 compounds, 4.5% hits | HFF cells, HCMV-luciferase reporter, 72 h; stronger effect = lower value; in the data active = activity change below about -60%; inconclusive = no clear call, values can overlap the other calls; inactive = above about -39%
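Inhibition of viral replication was scored as loss of reporter luminescence in HFFs infected with HCMV-luciferase (MOI 1 PFU/cell) for 72 h; compounds tested at 2 doses, normalized to buffer and Salinomycin controls.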
Vaccinia Venus: inhibitors of vaccinia virus (Venus reporter); AID 720580; Vaccinia virus Venus reporter expression, fluorescence; Potency, µM (series often up to 36.5 µM), for the others: at the top dose activity change, negative = inhibition, hits mostly inhibitors; 330,000 compounds, 0.46% hits; calls by dose curve; tested in A549 cells; note: potency is the fitted concentration of half-maximal effect; nearly all actives have a fitted effect of over 30% in size
Starred values were filed as active, the others as inactive; i = inactive; ? = inconclusive; · = no result given; [ ] = remark or other dose. % is set by controls: 0 for no effect and ±100 for the full control effect.

SMILES	HCV inhibitor	VACV mCherry inh	Lassa entry inh	Marburg entry inh	HCMV antiviral	Vaccinia Venus
CC(Sc1nnc(-c2ccccc2)c(-c2ccccc2)n1)C(=O)N1CCc2ccccc21 (centres undefined)	?	0%	?	11µM*	-31	-4%
CC(=O)N1CCc2cc(S(=O)(=O)NC(Cc3ccccc3)C(=O)NCc3ccccc3)ccc21 (centres undefined)	·	-13%	-13%[46.1 µM]	-23%[46.1 µM]	-4	-9%
Cc1ccc(-n2c(=O)[nH]c3ncccc3c2=O)cc1	13%	i	·	·	-25	-3%
Cc1cc(S(=O)(=O)NCc2nc(N3CCCC3)c3cc(Cl)ccc3n2)c(C)s1	·	-22%	·	·	·	-11%
O=c1c2cnn(-c3ccccc3)c2nc(-c2ccco2)n1-c1ccccc1	13µM*	·	?	?	-71*	·
COC(=O)C1C[C@@]23C(=NN=C(SC)C2N(C)c2ccc(OC)cc23)N1C(C)=O (some centres undefined)	·	·	?	-33%[14.2 µM]	·	·
CC(=O)n1c(=O)oc2ccccc21	12%	·	·	·	-39	·
CC1(C)CC(=O)c2c(oc3c(Cl)cc(NS(=O)(=O)c4ccc(Cl)cc4)cc23)C1	·	-5%	0%[46.1 µM]	13%[46.1 µM]	8	-3%
Cc1cccc(N(C(=O)c2nsc(Cl)c2Cl)C(C(=O)NC2CCCC2)c2ccc(O)cc2)c1C (centres undefined)	?	-18%	7.3µM*	?	?	-27%
CCCCNC(=O)C(C1CCCCC1)N(CCN(C)C)C(=O)CCCN1C(=O)NC(c2ccc(-c3ccccc3)cc2)C(C(=O)OCc2ccccc2)=C1C (centres undefined)	10µM*	·	·	·	·	·
CC(C)N(C(=O)[C@H]1C[C@H](CC(=O)NC(C)(C)C)C(=O)N2CCc3c([nH]c4cc(CCC(=O)N(C)C)ccc34)[C@]12C)C(C)C	0.5µM*	-2%	·	2%	-11	-1%
COc1cccc(Nc2nccc3[nH]c(-c4cccc(F)c4)cc23)c1	·	·	·	·	-21	·
O=C(NC1CCCCC1)C(c1cccnc1)N(C(=O)CCl)c1cccc(Cl)c1 (centres undefined)	0.89µM*	?	?	?	-104*	?
CCc1cccc(NC(=O)c2oc3ccc4c(c3c2C)C(=O)CC(C)(C)O4)c1	·	-10%	-1%[46.1 µM]	·	-60*	-8%
N/C(Cc1ccc(Cl)cc1)=N\OC(=O)Cc1ccc([N+](=O)[O-])cc1	21%	i	?	5%	-13	-8%
C=CCn1c2ccccc2c(=O)c2cc(C#CC[C@@H](C)O)ccc21	13µM*	?	·	·	211	-21%
Cc1ccc(Sc2ccc([N+](=O)[O-])cc2[N+](=O)[O-])nc1	-5%	?	?	?	4	-25%
CCN1C(=O)[C@H]2[C@@H](c3ccc(-c4ccc(F)cc4)c(OC)c3)N3CCC[C@@]3(C(=O)OC)[C@H]2C1=O	3.2µM*	?	·	·	38	-23%
Cc1ccc(C)n1C1C(=O)N(C)c2ccc(F)cc21 (centres undefined)	·	·	·	·	26	·
Cc1c(Cl)cccc1NC(=O)CSc1ncc(S(=O)(=O)c2ccc(C(C)C)cc2)c(=O)[nH]1	·	8%	·	15%[46.1 µM]	5	7%
COCCOC(=O)c1[nH]c2c(c1C)C(=O)CC(c1ccc(OC)c(OC)c1)C2 (centres undefined)	10µM*	·	·	·	?	·
Oc1ccc(-c2[nH]ncc2-c2ccc(Cl)cc2)c(O)c1	?	·	?	-8%	-33	·
CC1CCN(S(=O)(=O)c2ccc3c(c2)N(CC(=O)NC(C)C)C(=O)CS3)CC1	·	-9%	·	-27%[46.1 µM]	14	2%
O=c1[nH]c(SCc2c(F)cccc2Cl)nc2c1CCCC2	·	-5%	-6%[46.1 µM]	9%[46.1 µM]	-9	-1%
CCCC[C@@H](CNC)NC[C@H](NCCCCC1CCCCC1)C(C)C	-55%	-25%	·	·	-99*	?
SMILES	HCV inhibitor	VACV mCherry inh	Lassa entry inh	Marburg entry inh	HCMV antiviral	Vaccinia Venus
CCCCN(C)C(=O)c1ccc2c(c1)N(Cc1ccc(F)cc1)C(=O)c1ccccc1S2(=O)=O	·	i	-13%[46.1 µM]	?	-23	-15%
CCOc1ccc2nc(NC(=O)c3ccc(OCC4CCCO4)cc3)sc2c1 (centres undefined)	4µM*	-5%	-14%	-30%[46.1 µM]	?	-11%
COc1cc(C2Oc3nc(SC)nnc3-c3ccccc3N2C(C)=O)cc(Cl)c1OC (centres undefined)	·	-12%	6%[46.1 µM]	-15%[46.1 µM]	4	-1%
O=C1OCC(c2ccccc2)=C1c1ccccc1	1%	-14%	-30%	18%[46.1 µM]	-28	-8%
CN(C)CCCNC(=S)NCC(c1ccc(Cl)cc1Cl)c1c[nH]c2ccccc12 (centres undefined)	11µM*	?	10µM*	?	?	?
O=[N+]([O-])c1ccc(N2CCN(S(=O)(=O)c3ccccc3)CC2)cc1NCc1cccnc1	19%	·	?	?	11	18µM*
Cc1cc(N)n2nc(C)c(-c3ccc(Cl)cc3)c2n1	11µM*	?	-10%	?	-32	?
COC(=O)c1ccc(Cn2c(=O)cc(C(F)(F)F)c3c(C)nn(C)c32)cc1	·	-9%	17%[46.1 µM]	·	11	2%
COc1cc(CNc2ccc3[nH]c(=O)[nH]c3c2)ccc1OCc1cccc(C)c1	6.3µM*	?	?	-20%	-66*	?
O=C(Nc1ccc(Br)c2cccnc12)c1cccc2ccccc12	·	-6%	-6%[46.1 µM]	-2%[46.1 µM]	10	-11%
COc1cc(C2C(=O)N(C3CCC(C)CC3)CC(=O)N2CCc2ccc(Cl)cc2)ccc1OC(C)C (centres undefined)	·	-1%	-7%[46.1 µM]	·	-10	-6%
CCOC(=O)N1CCN(S(=O)(=O)Cc2ccccc2)CC1	0%	·	1%	0%	-4	10%
O=[N+]([O-])c1ccc(N2CCN(S(=O)(=O)c3ccc(Cl)cc3)CC2)cc1NCc1cccnc1	3%	-10%	0%	4%	-29	-3%
Oc1cccc2ccc(/C=C/c3ccccc3Cl)nc12	7.9µM*	?	·	·	-29	-25%
Cc1ccc(-c2nc3cc(C)ccc3o2)cc1	1%	-11%	14µM*	?	44	-2%
COc1ccc(N2CCN(C(=O)CC(C)S(=O)(=O)c3ccc4c(c3)NC(=O)CO4)CC2)cc1 (centres undefined)	?	?	?	?	?	-10%
COc1cc2c(cc1OC)C(COc1ccc(C(C)C)cc1)N(C(=O)c1ccc(S(=O)(=O)N3CCCC3)cc1)CC2 (centres undefined)	·	5%	-22%[46.1 µM]	·	-2	-6%
COc1cc(-c2nnc3n2N=C(c2ccccc2)CS3)cc(OC)c1OC	10µM*	?	?	?	4	?
O=Cc1c(-c2ccc(F)cc2)nc2ccccn12	14%	-8%	12%	10%[46.1 µM]	13	-7%
CCC(=O)Nc1nc2ccc(NC(C)=O)cc2s1	13%	-17%	1%	-8%	52	-12%
CCOC(=O)c1c2c(n(-c3ccc(OC)cc3)c1C)C(=O)C(=O)c1ccccc1-2	7.9µM*	2.8µM*	2.2µM*	?	·	4.5µM*
Cc1ccc(C)c(OCCn2c(CCNC(=O)C3CCCCC3)nc3ccccc32)c1	·	·	-25%[46.1 µM]	?	·	·
CC(C)N1CCc2c(sc(NC(=O)c3ccc([N+](=O)[O-])o3)c2C(N)=O)C1	·	·	·	·	-98*	·
Cc1ccc(CN2C(=O)C(CC(C)C)Nc3ncnc(N4CCN(c5ccccn5)CC4)c32)cc1 (centres undefined)	?	28µM*	·	·	-3	?

Compound activity as filed in PubChem BioAssay.
